Test systems include HCT-15 colon; HT29 colon; SNB-75 CNS; SNB-19 CNS; U251 CNS; PC-3 prostate; SK-MEL-5 melanoma; UACC-62 melanoma; LOX IMVI melanoma; SK-MEL-28 melanoma; SK-MEL-2 melanoma; EKVX NSCLC; SN12C renal; UO-31 renal; TK-10 renal; ACHN renal; CAKI-1 renal; A498 renal; CCRF-CEM leukemia; MOLT-4 leukemia.
Assay in all cases: NCI-60 one-dose screen, 48 h (100 = growth as untreated, 0 = no growth, -100 = all killed)
Conditions in all cases: 10 µM unless noted

This is part of a sample that, as a whole, favours compounds with a hit. Of some 83,000 tested, about 20% had one in any assay.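 Activity criterion: percent growth below 10, measured after cells in 96-well plates were exposed to a single compound concentration for 48 hours.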 A number with no mark means an inactive call. Calls of active or inactive are those of the source.

Consider eight molecules from PubChem BioAssay (NCI).

In the case of `Cc1c2ncccc2nc2[nH]c3ccc(OCCN(C)C)cc3c12`, the growth in the test with HCT-15 colon was 15.7%; in the test with HT29 colon, 5.4% (active); with SNB-75 CNS, 63%; with SNB-19 CNS, 15.3%; in the test on U251 CNS, 20.3%; in the test with PC-3 prostate, 12.1%. In addition, the growth in the test on SK-MEL-5 melanoma was 47%; in the test with UACC-62 melanoma, 35.2%; in the test on LOX IMVI melanoma it was 18%; in the test with SK-MEL-28 melanoma it was 78.5%; in the test with SK-MEL-2 melanoma it was 33.7%; in the test with EKVX NSCLC, 49.2%. In addition, the growth in the test on SN12C renal is 13.9%; in the test on UO-31 renal it was 19.1%; with TK-10 renal, 31%; in the test with ACHN renal, 10.6%; in the test on CAKI-1 renal, 63.3%; in the test on A498 renal it was 79.9%. Also, the growth is 6.43% (active) in the test with CCRF-CEM leukemia and 9.61% (active) in the test on MOLT-4 leukemia.
`CCOC(=O)/C=C1\S/C(=N\Nc2cc(=O)[nH]c3ccc(Br)cc23)N(c2ccccc2)C1=O`: the growth is 42.3% in the test with HCT-15 colon; 104% with HT29 colon; 80.4% in the test on SNB-75 CNS; 90.4% in the test with SNB-19 CNS; 77.1% with U251 CNS; 44.1% in the test on PC-3 prostate. Moreover, the growth was 98.3% with SK-MEL-5 melanoma; 78.6% in the test on UACC-62 melanoma; 90.6% in the test on LOX IMVI melanoma; 95.3% with SK-MEL-28 melanoma; 99.3% in the test on SK-MEL-2 melanoma; 97.2% in the test with EKVX NSCLC. Besides, the growth with SN12C renal is 78.9%; with UO-31 renal, 60.1%; with TK-10 renal it was 90.8%; in the test with ACHN renal, 73%; in the test with CAKI-1 renal, 69.9%; in the test with A498 renal, 95.6%. Further, the growth in the test on CCRF-CEM leukemia was 10.5%; with MOLT-4 leukemia, 21.4%.
With `Cc1ccc(NC(=O)c2sc3nc(C)c(C(O)c4ccccc4)cc3c2N)cc1` (stereo not given), the growth in the test with HCT-15 colon was 9.64% (active); in the test on HT29 colon, 9.15% (active); in the test on SNB-75 CNS it was 22.5%; with SNB-19 CNS, 24.5%; in the test on U251 CNS it was 13.9%; in the test with PC-3 prostate it was 19.6%. The growth in the test on SK-MEL-5 melanoma is 12.7%; with UACC-62 melanoma, 28.8%; in the test on LOX IMVI melanoma it was 23.5%; in the test on SK-MEL-28 melanoma, 57.6%; in the test on SK-MEL-2 melanoma it was 42.5%; in the test with EKVX NSCLC, 48%. The growth in the test with SN12C renal was 18.9%; with UO-31 renal it was 41.6%; in the test on TK-10 renal it was 53%; with ACHN renal, 32.8%; in the test with CAKI-1 renal it was 33.8%; in the test with A498 renal it was -8.03% (active). In addition, the growth was 7.67% (active) with CCRF-CEM leukemia and 18.1% with MOLT-4 leukemia.
Turning to `COc1ccc(C2C3=C(COC3=O)N(CCO)c3cc4c(cc32)OCO4)cc1OC` (stereo not given), the growth in the test on HCT-15 colon is 77%; with HT29 colon it was 39.9%; in the test with SNB-75 CNS, 71%; in the test on SNB-19 CNS, 88.1%; in the test on U251 CNS it was 97.9%; with PC-3 prostate it was 58.3%. Also, the growth with SK-MEL-5 melanoma was 67.9%; in the test on UACC-62 melanoma it was 71.8%; in the test with LOX IMVI melanoma, 77.2%; in the test on SK-MEL-28 melanoma, 89%; in the test on SK-MEL-2 melanoma, 93.2%; in the test with EKVX NSCLC, 96.1%. In addition, the growth with SN12C renal was 94.8%; in the test on UO-31 renal, 95.9%; in the test on TK-10 renal, 105%; in the test on ACHN renal, 101%; in the test with CAKI-1 renal, 98.4%; with A498 renal it was 79%. In addition, the growth with CCRF-CEM leukemia was 65.2%; in the test on MOLT-4 leukemia, 88.5%.
As to `O=C(Nc1nc(Cl)nc(Nc2ccc(N3CCOCC3=O)cc2)n1)c1ccc(Cl)s1`, the growth was 94.2% in the test with HCT-15 colon; 94.3% with HT29 colon; 103% in the test with SNB-75 CNS; 88.2% in the test on SNB-19 CNS; 85.4% in the test with U251 CNS; 85.4% in the test with PC-3 prostate. Also, the growth is 91.3% in the test with SK-MEL-5 melanoma; 87% in the test on UACC-62 melanoma; 62.1% with LOX IMVI melanoma; 96% in the test on SK-MEL-28 melanoma; 84% in the test on SK-MEL-2 melanoma; 102% in the test with EKVX NSCLC. For the same molecule, the growth is 92.1% with SN12C renal; 91.5% in the test on UO-31 renal; 120% in the test on TK-10 renal; 95.7% with ACHN renal; 99.8% in the test on CAKI-1 renal; 85.7% in the test on A498 renal. The growth is 80.9% in the test with CCRF-CEM leukemia and 85.2% with MOLT-4 leukemia.
As to `CCOC(=O)c1nnn(Cc2cc(=O)oc3ccc(O)cc23)c1C`, the growth in the test on HCT-15 colon was 103%; in the test with HT29 colon, 103%; with SNB-75 CNS, 93.4%; with SNB-19 CNS, 96%; with U251 CNS it was 105%; in the test on PC-3 prostate it was 95.2%. Moreover, the growth was 104% in the test on SK-MEL-5 melanoma; 95.9% in the test on UACC-62 melanoma; 99.9% in the test with LOX IMVI melanoma; 107% with SK-MEL-28 melanoma; 111% with SK-MEL-2 melanoma; 105% in the test with EKVX NSCLC. Further, the growth in the test with SN12C renal is 96.2%; in the test on UO-31 renal it was 91.8%; in the test with TK-10 renal, 101%; in the test on ACHN renal it was 105%; with CAKI-1 renal, 96.7%; in the test with A498 renal, 101%. Moreover, the growth in the test with CCRF-CEM leukemia was 82.9%; in the test with MOLT-4 leukemia it was 100%.
Take `COCC(=O)Oc1cc(-c2ccc(C)cc2C)c(OC(=O)COC)c(-c2ccc(C)cc2C)c1`: the growth in the test on HCT-15 colon is 10.2%; in the test with HT29 colon it was 34.3%; in the test with SNB-75 CNS it was 80.4%; in the test with SNB-19 CNS, 60.9%; in the test on U251 CNS, 46.7%; with PC-3 prostate it was 43.4%. Also, the growth in the test on SK-MEL-5 melanoma is 13.7%; with UACC-62 melanoma, 45.1%; in the test with LOX IMVI melanoma, 35.6%; in the test with SK-MEL-28 melanoma, 87.9%; in the test with SK-MEL-2 melanoma, 28.9%; with EKVX NSCLC, 57.1%. For the same molecule, the growth in the test on SN12C renal is 56.4%; in the test with UO-31 renal, 47.7%; with TK-10 renal it was 70.9%; with ACHN renal, -18% (active); in the test on CAKI-1 renal, 9.83% (active); in the test on A498 renal, 68.7%. For the same molecule, the growth in the test with CCRF-CEM leukemia was 38.9%; with MOLT-4 leukemia, 21.7%.
With `Nc1ccc(-c2ccncc2)cc1NC(=O)N1CCCC1`, the growth was 100% with HCT-15 colon; 72.9% with HT29 colon; 85% with SNB-75 CNS; 106% in the test on SNB-19 CNS; 89.8% in the test on U251 CNS; 91.2% in the test on PC-3 prostate. Moreover, the growth was 99.3% in the test on SK-MEL-5 melanoma; 91.7% with UACC-62 melanoma; 112% with LOX IMVI melanoma; 96.1% in the test with SK-MEL-28 melanoma; 87.9% in the test on SK-MEL-2 melanoma; 104% with EKVX NSCLC. The growth was 100% in the test on SN12C renal; 88.7% in the test with UO-31 renal; 85.2% in the test with TK-10 renal; 108% with ACHN renal; 95% with CAKI-1 renal; 76.8% in the test on A498 renal. Moreover, the figures for the growth with CCRF-CEM leukemia and with MOLT-4 leukemia were 88.1% and 87%, respectively.
